PubChem BioAssay AID624267 (The Scripps Research Institute Molecular Screening Center, 2012)
About 1,400 (0.39%) of roughly 360,000 compounds were called active. No stated cut-off is given here; in the data, active means inhibition above about 21%; inactive means the rest. For the sample, actives were picked, then their nearest neighbours and some compounds at random.

target: Receptor-interacting serine/threonine-protein kinase 2 (Homo sapiens) (UniProt O43353); assay: inhibitors of RIPK2 association with NOD2 – fluorescence, CHO cells, BLA complementation, primary screen (AID 624267); details: CHO BLA complementation NOD2-RIPK2, CCF4 ratio; at 4.98 µM; hits give high values;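 further: 0% = vehicle only and 100% = reference blocker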
Sequence (O43353 whole entry, looked up): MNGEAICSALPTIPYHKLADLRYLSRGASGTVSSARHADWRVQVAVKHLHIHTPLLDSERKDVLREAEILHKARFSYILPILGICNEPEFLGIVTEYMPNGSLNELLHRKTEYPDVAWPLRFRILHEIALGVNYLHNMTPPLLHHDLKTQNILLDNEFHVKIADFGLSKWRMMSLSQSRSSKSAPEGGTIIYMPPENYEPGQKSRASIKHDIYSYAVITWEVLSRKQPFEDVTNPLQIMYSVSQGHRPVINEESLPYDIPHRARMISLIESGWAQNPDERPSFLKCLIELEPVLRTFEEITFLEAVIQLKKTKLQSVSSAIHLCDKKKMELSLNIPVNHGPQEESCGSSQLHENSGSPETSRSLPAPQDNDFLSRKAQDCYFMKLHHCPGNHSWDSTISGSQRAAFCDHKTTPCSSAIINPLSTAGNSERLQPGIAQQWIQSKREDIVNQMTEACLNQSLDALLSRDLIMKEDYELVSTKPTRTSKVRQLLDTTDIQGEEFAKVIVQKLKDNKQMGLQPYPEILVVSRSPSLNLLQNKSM

Row | Compound | inhibition
1 | COc1ccc(NC(C)=O)cc1NC(=O)CN1CCN(C2c3ccccc3-c3ccccc32)CC1 | -1.12% (inactive)
2 | CCOC(=O)C1=C(c2ccccc2)NC(=O)NC1c1cc(OCC)c(O)c([N+](=O)[O-])c1 (configuration not stated) | 6.34% (inactive)
3 | COc1ccc(-c2cnc(SCCNC(=O)c3ccc4c(c3)OCO4)[nH]2)cc1 | -2.11% (inactive)
4 | O=C(c1ccc(O)cc1)c1ccc(C(=O)O)c(C(=O)O)c1 | 7.45% (inactive)
5 | CN(CCC(=O)Nc1cc(S(=O)(=O)N(C)C)ccc1Cl)CC(=O)Nc1ccc(F)cc1 | -1.55% (inactive)
6 | Cc1ccc(S(=O)(=O)N2CCN(C(=O)c3cc(S(=O)(=O)N4CCOCC4)ccc3F)CC2)cc1 | -18.2% (inactive)
7 | CCOc1ccc(-c2nnc3ccc(SC)nn23)cc1 | 9.56% (inactive)
8 | COc1ccccc1N1N=C(c2cccs2)CC1c1ccccc1 (configuration not stated) | 49.9% (active)
9 | CCn1cc(C(=O)NCC2COc3ccccc3O2)c2cc(OC)c(OC)cc2c1=O (configuration not stated) | -5.84% (inactive)
10 | O=C(NC1=CC(=O)c2ccccc2C1=O)c1ccccc1 | 60.6% (active)
11 | COc1ccc2ccccc2c1CNCc1ccccn1 | -4.61% (inactive)
12 | FC(F)(F)C1CCCN(c2nsc3ccccc23)C1 (configuration not stated) | 31% (active)
13 | O=C(Cc1cccs1)Nc1ccc([N+](=O)[O-])cc1 | 3.09% (inactive)
14 | Cc1ccc(NC(=O)CCCNC(=O)c2ccc(Cl)cc2)cc1S(=O)(=O)N1CCOCC1 | -6.45% (inactive)
15 | CC(C)Oc1ccc(C2NC(=O)NC2=O)cc1 (configuration not stated) | -8.11% (inactive)
16 | [O-][n+]1onc2c1CCc1[nH]c(-c3ccccc3)nc1-2 | -6.67% (inactive)

Row | Compound | inhibition
17 | CCOC(=O)C1(Cc2cccc(OC)c2)CCN(Cc2csc(C(C)=O)c2)CC1 | -2.05% (inactive)
18 | Cc1cccc(COc2ccccc2/C=N/Nc2ccc([N+](=O)[O-])cc2)c1 | 31.1% (active)
19 | COc1ccc(OC)c(CN2C(=O)CCC2(C)C(=O)NC2CCCCCC2)c1 (configuration not stated) | -0.24% (inactive)
20 | Cc1cccc(NC(=O)Cn2c(=O)n(Cc3ccccc3)c(=O)c3c(C)c(C)sc32)c1 | -1.85% (inactive)
21 | COCCCn1c(SCc2cccc(OC)c2)nc2cc(OC)c(OC)cc2c1=N | 12.2% (inactive)
22 | Cc1ccc(C(=O)N2CCC(n3nccc3NC(=O)Nc3cccc(F)c3)CC2)cn1 | -2.88% (inactive)
23 | COC(=O)C1=C(C(=O)c2ccc(C)cc2)C(c2ccccc2)n2nnnc2N1 (configuration not stated) | 2.81% (inactive)
24 | C[C@H]1CN([C@@H](C)CO)C(=O)c2cc(-c3cccc(F)c3)cnc2O[C@@H]1CN(C)S(C)(=O)=O | 21.8% (active)
25 | CCc1ccccc1N(CC(=O)N1CCN(c2ccccc2F)CC1)S(C)(=O)=O | -2.64% (inactive)
26 | O=C(CCCN1C(=O)CSc2ncccc21)N1CCN(c2cccc(C(F)(F)F)c2)CC1 | 3.16% (inactive)
27 | Cn1nnnc1SCC(=O)NNC(=O)c1ccc(Br)cc1 | -2.01% (inactive)
28 | O=C(O)CCC(=O)Nc1ccc(N2CCOCC2)cc1 | -4.21% (inactive)
29 | CCN(C(=O)CSc1cccc[n+]1[O-])c1ccccc1 | 1.91% (inactive)
30 | CC(=O)Nc1ccc(CNc2nc(NCCN(C)C)nc3cc(-c4ccccc4)sc23)cc1 | 11.1% (inactive)
31 | Cn1c(SCC(=O)C(C)(C)C)nnc1-c1ccccn1 | 2.6% (inactive)
32 | COc1cc(S(=O)(=O)Nc2ncn[nH]2)ccc1Cl | 3.73% (inactive)
